GAA inhib = inhibitors of human lysosomal alpha-glucosidase; P10253; purified human GAA, 4-MU-alpha-glucoside fluorescence; Potency, µM (titrated, usually from 76.9 µM), without a hit: at the highest dose activity change, negative = inhibition, hits mostly inhibitors; actives 0.005% (n = 200,000);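 further: potency means the concentration at half of the fitted maximal effect; plate controls were uninhibited enzyme wells for no effect and no-enzyme background for full effect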
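AC50 values come from Hill fits of compound titrations (up to 77 uM) against 4 nM human enzyme. Substrate 4-methylumbelliferyl-alpha-D-pyranoside at 400 uM, pH 5.0 citrate buffer, 20 min room temperature; fluorescence Ex 365/Em 440 after alkaline stop.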
GAA spleen mod = inhibitors or activators of human alpha-glucosidase in spleen homogenate; human spleen homogenate, 4-MU-alpha-glucoside fluorescence; Potency, µM (top dose mostly 79.9 µM), without a hit: at the top dose activity change, negative = inhibition, most hits filed as inhibitors; actives 0.006% (n = 240,000);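 further: potency means the concentration at half of the fitted maximal effect; 0% = enzyme with vehicle and -100% = no enzyme basal signal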
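Enzyme source: human spleen homogenate, 1 ug/well. Buffer 50 mM citric acid/K phosphate pH 5.0, 0.01% Tween-20. 4-MU-alpha-glucoside 1 mM; 37 C x 40 min; NaOH/glycine stop; fluorescence.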
GLA spleen mod = inhibits or activates alpha-galactosidase in human spleen homogenate; P06280; human spleen homogenate, 4MU-alpha-Gal fluorescence, 40 min; Potency, µM (doses to about 80 µM), for the others: at the top dose activity change, negative = inhibition, hits mostly inhibitors; actives 0.008% (n = 240,000); AID 2107;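 further: potency means the concentration at half of the fitted maximal effect; 0% = enzyme with vehicle and -100% = no enzyme basal signal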
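Spleen homogenate 1 ug + cpd (titration) + 4-MU-alpha-D-galactopyranoside 1 mM; 37C 40 min; 50 mM citrate/phosphate pH 5.0, 0.01% Tween-20; stop pH 10; fluorescence 365/440; AC50 via Hill.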
GAA glycogen = alters human alpha-glucosidase cleavage of glycogen; P10253; recombinant GAA, glycogen substrate, Amplex Red glucose oxidase fluorescence; Potency, µM (titrated, usually from 76.4 µM), for the others: at the top dose activity change, negative = inhibition, hits mostly inhibitors; actives 0.38% (n = 300,000); AID 2100;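 further: potency means the concentration at half of the fitted maximal effect; 0% = full enzyme reaction and -100% = no-enzyme basal signal; the screen sought inhibitors and activators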
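Recombinant human alpha-glucosidase (4 nM final) hydrolysed bovine liver glycogen (30 ug) for 40 min at 37 C in pH 5.0 citrate/phosphate with 0.01% Tween-20. Released glucose detected by glucose oxidase/Amplex Red, Ex 573/Em 610 nm. Compounds up to 77 uM; AC50 from Hill fits.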
N370S GC = inhibitors or activators of N370S glucocerebrosidase for Gaucher disease. P04062. N370S GC spleen homogenate, 4MU-glucoside fluorescence. Potency, µM (series often up to 59.4 µM), without a hit: at the highest dose activity change, negative = inhibition, actives largely listed as inhibitors. actives 0.092% (n = 330,000). AID 2101;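 further: potency means the concentration at half of the fitted maximal effect; 0% = full enzyme activity and -100% = no enzyme basal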
GLA inh pH 4.5 = inhibitors of human alpha-galactosidase A at pH 4.5 | activity change, negative = inhibition, % at 105 µM | P06280 | purified enzyme, 4-MU-alpha-Gal fluorescence, pH 4.5 | 230,000 tested, under 10 active;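 further: 0% = full activity with enzyme and -100% = basal without enzyme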
Target sequence (P06280 whole entry, looked up): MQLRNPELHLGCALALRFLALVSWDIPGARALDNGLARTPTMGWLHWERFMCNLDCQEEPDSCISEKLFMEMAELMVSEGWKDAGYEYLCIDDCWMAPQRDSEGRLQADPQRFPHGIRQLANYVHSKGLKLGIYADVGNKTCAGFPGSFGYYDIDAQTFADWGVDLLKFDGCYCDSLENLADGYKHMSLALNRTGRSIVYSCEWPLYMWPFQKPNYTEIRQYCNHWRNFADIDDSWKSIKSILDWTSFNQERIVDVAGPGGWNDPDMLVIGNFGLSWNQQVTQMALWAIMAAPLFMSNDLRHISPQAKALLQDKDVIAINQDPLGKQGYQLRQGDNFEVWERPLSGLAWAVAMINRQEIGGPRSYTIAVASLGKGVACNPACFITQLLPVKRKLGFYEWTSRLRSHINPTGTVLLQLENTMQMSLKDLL
An asterisk follows results filed as active; u = inconclusive; x = no result shown; [ ] = dose if it differs, or a comment. Shown are actives, neighbours in structure and some others; about 0.41% of the full set was active somewhere. The call rests on the fitted dose curve; in most records, active means well fitted curve in the direction sought with a large enough effect; inconclusive means small, poorly fitted or top-dose-only effect, or another doubt; inactive means no such curve, though single readings can be large; an effect the other way counts as inactive or inconclusive.

SMILES | GAA inhib | GAA spleen mod | GLA spleen mod | GAA glycogen | N370S GC | GLA inh pH 4.5
CN1c2cccc3cccc(c23)N(C)C1c1cccs1 | 0.8% | 2.9% | 3.7% | u | 10.2% | -0.2
[O-]/[N+](=C\c1ccccc1)[C@@H]1CCCC[C@@H]1/[N+]([O-])=C/c1ccccc1 | 6.7% | 2.5% | 6.0% | 39.8µM* | -0.8% | -9.1
N#C/C(=C/c1cn(-c2ccccc2)nc1-c1cccc(OCc2ccc(F)cc2)c1)C(=O)NCCCn1ccnc1 | -6.6% | -14.5% | -11.6% | 3.3% | 15.8µM* | -8.9
CC[C@H](C)Cc1cn([C@@H](CCCN=C(NC(=O)OC(C)(C)C)NC(=O)OC(C)(C)C)C(=O)NCCCCCCCCCCC(=O)N2CCN(C(=O)OC(C)(C)C)CC2)nn1 | x | x | x | x | 15.8µM* | x
O=C(Oc1cccc2c(O)cccc12)c1ccccc1 | -10.7% | -2.3% | -2.2% | 28.2µM* | 1.4% | -5.5
Cc1ccc(C)c(N2CCN(S(=O)(=O)c3ccc4c(c3)NC(=O)CC(=O)N4)CC2)c1 | x | x | x | -9.3%[76.3 µM] | 14.1µM* | x
COc1ccc(NCc2ccc([N+](=O)[O-])s2)cc1 | -0.4% | 1.5% | 2.9% | u | -3.7% | 5.4
COc1cc(/C=C/C(=O)c2cccs2)cc(OC)c1OC | x | -4.0% | 2.0% | x | -8.0% | -22.3
COc1ccc(Br)cc1S(=O)(=O)NNC(=O)c1c(C)nc2ccccn12 | 5.7% | 2.0% | 7.2% | 10µM* | -6.5% | -2.0
COCCN=c1scc(-c2ccco2)n1/N=C/c1ccc(O)c(O)c1O | -3.2% | -2.6% | -8.3% | 2.4% | -8.5% | -10.6
Cc1ccc(-c2nc3ncccn3c2NC2CCCC2)o1 | 5.3% | -3.1% | 5.7% | 14µM* | -4.1% | -6.5
FC(F)(F)c1cc(NC(=S)Nc2ccc3ccccc3c2)cc(C(F)(F)F)c1 | x | -2.3% | -2.4% | x | 4.5% | -2.9
CO[C@@H]1COC(=O)C/C=C\[C@H](C)[C@H](OC)COC(=O)[C@H]2CCCN2C(=O)C/C=C\[C@H]1C | x | 2.1%[17.4 µM] | -1.4%[17.5 µM] | x | -15.6%[12.8 µM] | x
COc1cc(/C=N/N2C(=O)CSC2=S)ccc1O | 1.0% | 0.6% | -0.3% | 31.6µM* | -22.6% | -0.7
COc1ccc(/C=N/Nc2ccccn2)cc1OC | x | -5.7% | -6.9% | u | 18.2% | -3.7
Nc1ncnc2n[nH]c(Nc3ccc(F)cc3)c12 | x | 5.4% | -12.8% | x | -11.5% | x
Nc1ccc(S(=O)(=O)NNC(=O)C(=O)NNc2ccccn2)cc1 | -4.5% | -4.8% | 1.8% | 3.16µM* | -1.7% | 4.6
CO[C@@H]1CC[C@@]2(C)[C@@H](CC[C@@]3(C)[C@H]2CC=C2[C@H]4CC(C)(C)[C@H](O)[C@@H](OC(C)=O)[C@]4(CO)[C@H](O)C[C@]23C)[C@@]1(C)CO (tested in a mixture with another compound) | x | 6.9%[29.1 µM] | -6.0%[29.1 µM] | x | -26.4%[21.6 µM] | 2.2
COc1ccc(Br)cc1/C=N/N1C(=O)CSC1=S | x | x | x | 4.6% | -2.4% | x
COc1ccc2c(c1)O[C@H](c1ccc3c(c1)OCO3)[C@@H](OC(=O)NCc1ccco1)C2=O | x | 8.2% | 16.2% | x | 2.2% | -0.6
COc1ccc(Cn2nnnc2C(C(C)C)N2CCN(c3ccccc3OC)CC2)cc1 (stereo not drawn) | -2.7% | -5.7% | -2.4% | -6.2% | -4.7% | -14.4
Cc1ccc(CNC(=O)CN(c2cc(C)cc(C)c2)S(=O)(=O)c2c(C)[nH]c(=O)[nH]c2=O)cc1 | x | x | x | -12.9%[76.3 µM] | x | x
CCC(C)n1c(=O)c2sccc2n2c(CCCC(=O)N3CCN(c4ccccc4)CC3)nnc12 (stereo not drawn) | x | x | x | -13.0%[76.3 µM] | x | x
CCOC(=O)c1[nH]c2cc(OC)c(OC)cc2c1N | -1.1% | 7.2% | 5.9% | 28µM* | 0.1% | -0.2
Cc1c(C(=O)NCCN2CCOCC2)oc2ccc(S(=O)(=O)N3CCCCCC3)cc12 | u | -3.4% | -12.2% | 2.6% | 15.8µM* | -5.2
SMILES | GAA inhib | GAA spleen mod | GLA spleen mod | GAA glycogen | N370S GC | GLA inh pH 4.5
Oc1ccc(-c2csc(-c3ccccc3)n2)cc1O | -2.2% | -8.3% | -2.9% | 11.1µM* | 5.9% | -2.6
Cc1cc(C)cc(N(CC(=O)NC2CCCC2)S(=O)(=O)c2c(C)[nH]c(=O)[nH]c2=O)c1 | x | 2.5% | 8.0% | 5.8% | 3.55µM* | 2.1
Nc1ncc(O)c(N)n1 | x | 6.1% | 10.6% | x | -3.2% | x
O=C1C2=CC[C@H]3C(=O)N(Cc4ccc5c(c4)OCO5)C(=O)[C@@H]3[C@@H]2[C@H](O)[C@@H]2O[C@H]12 | x | 1.9%[17.4 µM] | -4.5%[17.5 µM] | x | -0.7%[12.8 µM] | x
CCCC[C@H](NC(=O)[C@@H]1CCCN1C(=O)[C@H]1CCCN1C(=O)[C@H](Cc1ccccc1)NC(=O)[C@@H](Cc1c[nH]c2ccccc12)NC(=O)[C@H](C)NC(=O)[C@H](CCCN=C(N)N)NC(=O)OC(C)(C)C)C(N)=O | x | 2.3% | -7.6% | x | 2.82µM* | x
CCOc1ccc(CCNC(=O)c2nc(-c3cccc(F)c3)n3c2CCCCC3)cc1OCC | x | x | x | -16.1%[76.3 µM] | x | x
COc1ccc(C(O)(C(=O)NNc2ccc(C)cc2)c2cccs2)cc1 (stereo not drawn) | -2.0% | 1.2% | -1.2% | 19.8µM* | 9.0% | 0.7
Cc1c(C(=O)O)c2cc(O)ccc2n1-c1ccccc1 | -3.2% | -6.1% | -21.3% | 25.1µM* | -3.7% | 4.8
C#CCOCCOCCOCCNc1nc(N2CCN(C(=O)CCCCCCCCCCNC(=O)[C@H](CCCCN)n3cc(CCO)nn3)CC2)nc(N2CCN(C(=O)CCCCCCCCCCNC(=O)[C@H](CCCCN)n3cc(C[C@@H](C)CC)nn3)CC2)n1 | x | x | x | x | 14.1µM* | x
CCOC(=O)c1c(/N=C/c2ccc(OC)cc2O)sc2c1CCN(C)C2 | x | -1.5% | 1.7% | 7.4% | -6.8% | -7.4
Cc1ccn2c(Nc3ccc4c(c3)OCO4)c(-c3ccco3)nc2c1 | x | x | x | 5.01µM* | x | x
Oc1ccc(-c2csc(Nc3ncccn3)n2)cc1O | -2.9% | 6.3% | 1.3% | 7.03µM* | -5.4% | -11.4

Source: PubChem BioAssay (National Center for Advancing Translational Sciences (NCATS))
